# The supplement of paper PMC10849652
# The full data set covers some 7,900 targets. This sample favours those with a hit. About 0.6% of all pairs of compound and target were hits. Values without a mark were called inactive.
# What was measured:
# Experiment in all cases: log2 fold change, soluble protein after heating vs DMSO (PISA); higher = thermal stabilisation; K562 cells, 10 uM, 30 min; active = over 0.2 and 3.5 SD of the protein, either way, in both replicates (recomputed)
# [1] = compound: COC1=CC=C(C=C1)CN2C=CC3=C2C=C(C=C3)C(=O)NO
# Outline: (§1)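 K562 cells at 2×10^6 cells/mL were exposed to 10 μM compound for 30 min, then aliquots were heated for 3 min across 48°C-58°C, pooled, and extracted in PBS containing 0.5% NP-40 at 4°C. The supernatant after 21,000xg for 90 min was taken as soluble protein and measured by TMTpro 16plex LC-MS/MS with channel sums equalised. Thermal stability is reported relative to control samples, with values from duplicates. Fold changes are given on a log2 scale.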
# [2] = compound: CON(C)C(=O)N1N=C(c2cc(F)ccc2F)S[C@@]1(CCCN)c1ccccc1 [filanesib]
# Outline: as §1
# [3] = compound: CO[C@H]1C[C@@H]2CC[C@@H](C)[C@@](O)(O2)C(=O)C(=O)N2CCCC[C@H]2C(=O)O[C@H]([C@H](C)C[C@@H]2CC[C@H](n3cnnn3)[C@H](OC)C2)CC(=O)[C@H](C)/C=C(\C)[C@@H](O)[C@@H](OC)C(=O)[C@H](C)C[C@H](C)/C=C/C=C/C=C/1C [zotarolimus]
# Outline: as §1
# [4] = compound: COc1cc(C(=O)O)ccc1NC(=O)[C@@H]1N[C@@H](CC(C)(C)C)[C@](C#N)(c2ccc(Cl)cc2F)[C@H]1c1cccc(Cl)c1F [idasanutlin]
# Outline: as §1
# [5] = compound: COc1cc(Nc2ncc3c(n2)-c2ccc(Cl)cc2C(c2c(F)cccc2OC)=NC3)ccc1C(=O)O [alisertib]
# Outline: as §1
# [6] = compound: COc1cc2nc(-c3cc(F)ccc3O)nc(N[C@@H]3CNC[C@H]3C(C)(C)O)c2cc1OC
# Outline: as §1
# [7] = compound: COc1cc2ncnc(Nc3ccc(F)c(Cl)c3)c2cc1OCCCN1CCOCC1 [gefitinib]
# Outline: as §1
# [8] = compound: COc1cccc2cc(-c3nc([C@H]4CC[C@H](C(=O)O)CC4)n4ncnc(N)c34)[nH]c12
# Outline: as §1
# [9] = compound: CS(=O)(=O)CCNCc1ccc(-c2ccc3ncnc(Nc4ccc(OCc5cccc(F)c5)c(Cl)c4)c3c2)o1 [lapatinib]
# Outline: as §1
# [10] = compound: CS(=O)(=O)N1CCN(Cc2cc3nc(-c4cccc5[nH]ncc45)nc(N4CCOCC4)c3s2)CC1 [pictilisib]
# Outline: as §1
# Sequence of UniProt P11802 (P11802 whole entry, looked up): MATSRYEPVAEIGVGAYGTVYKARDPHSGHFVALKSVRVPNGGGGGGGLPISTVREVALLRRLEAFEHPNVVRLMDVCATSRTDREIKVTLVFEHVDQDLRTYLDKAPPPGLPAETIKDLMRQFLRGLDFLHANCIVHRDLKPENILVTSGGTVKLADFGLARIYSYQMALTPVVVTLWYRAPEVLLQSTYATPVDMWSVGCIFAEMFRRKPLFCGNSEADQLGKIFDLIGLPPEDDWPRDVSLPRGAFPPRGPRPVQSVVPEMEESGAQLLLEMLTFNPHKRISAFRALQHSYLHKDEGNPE
# Sequence of UniProt Q00536 (Q00536 whole entry, looked up): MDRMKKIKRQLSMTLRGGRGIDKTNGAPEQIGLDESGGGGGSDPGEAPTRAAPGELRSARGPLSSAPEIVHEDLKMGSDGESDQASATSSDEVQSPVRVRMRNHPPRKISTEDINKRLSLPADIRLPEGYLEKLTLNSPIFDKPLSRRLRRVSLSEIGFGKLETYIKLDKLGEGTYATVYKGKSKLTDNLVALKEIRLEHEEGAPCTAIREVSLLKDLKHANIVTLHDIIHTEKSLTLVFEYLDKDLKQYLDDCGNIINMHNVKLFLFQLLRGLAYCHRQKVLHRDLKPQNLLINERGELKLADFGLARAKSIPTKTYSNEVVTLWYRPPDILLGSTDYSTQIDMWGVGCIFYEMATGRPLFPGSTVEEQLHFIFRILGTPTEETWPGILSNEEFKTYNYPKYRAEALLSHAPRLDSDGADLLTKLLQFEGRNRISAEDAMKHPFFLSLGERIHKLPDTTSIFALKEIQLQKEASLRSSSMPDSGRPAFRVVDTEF
# Sequence of UniProt P83916 (P83916 whole entry, looked up): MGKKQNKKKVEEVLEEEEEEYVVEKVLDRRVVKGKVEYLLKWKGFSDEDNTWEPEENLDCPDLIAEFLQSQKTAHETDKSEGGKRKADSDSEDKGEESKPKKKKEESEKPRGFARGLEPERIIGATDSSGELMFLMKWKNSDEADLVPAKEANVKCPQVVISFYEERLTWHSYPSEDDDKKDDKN
# Sequence of UniProt P21964 (P21964 whole entry, looked up): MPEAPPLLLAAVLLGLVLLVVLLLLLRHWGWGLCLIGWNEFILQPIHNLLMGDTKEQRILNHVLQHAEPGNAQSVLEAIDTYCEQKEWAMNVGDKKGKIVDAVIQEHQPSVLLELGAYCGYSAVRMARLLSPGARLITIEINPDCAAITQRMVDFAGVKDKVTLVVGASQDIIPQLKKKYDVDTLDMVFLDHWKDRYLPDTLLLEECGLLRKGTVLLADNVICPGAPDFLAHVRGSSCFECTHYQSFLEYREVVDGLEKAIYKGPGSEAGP
# Sequence of UniProt Q13555 (Q13555 whole entry, looked up): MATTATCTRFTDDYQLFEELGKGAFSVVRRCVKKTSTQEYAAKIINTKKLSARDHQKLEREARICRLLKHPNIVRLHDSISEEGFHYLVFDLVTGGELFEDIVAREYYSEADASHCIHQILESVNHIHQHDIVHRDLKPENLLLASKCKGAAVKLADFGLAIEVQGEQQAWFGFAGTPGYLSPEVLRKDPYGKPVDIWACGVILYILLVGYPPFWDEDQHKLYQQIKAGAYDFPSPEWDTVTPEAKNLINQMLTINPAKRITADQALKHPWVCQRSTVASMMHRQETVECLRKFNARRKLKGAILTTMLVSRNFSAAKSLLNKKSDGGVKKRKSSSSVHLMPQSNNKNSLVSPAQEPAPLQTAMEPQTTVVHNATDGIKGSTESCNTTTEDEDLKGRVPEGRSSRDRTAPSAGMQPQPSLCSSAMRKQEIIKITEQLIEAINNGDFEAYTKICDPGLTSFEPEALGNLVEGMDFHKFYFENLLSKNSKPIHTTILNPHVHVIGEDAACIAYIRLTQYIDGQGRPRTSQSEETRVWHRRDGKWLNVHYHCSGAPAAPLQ
# Sequence of UniProt O75122 (O75122 whole entry, looked up): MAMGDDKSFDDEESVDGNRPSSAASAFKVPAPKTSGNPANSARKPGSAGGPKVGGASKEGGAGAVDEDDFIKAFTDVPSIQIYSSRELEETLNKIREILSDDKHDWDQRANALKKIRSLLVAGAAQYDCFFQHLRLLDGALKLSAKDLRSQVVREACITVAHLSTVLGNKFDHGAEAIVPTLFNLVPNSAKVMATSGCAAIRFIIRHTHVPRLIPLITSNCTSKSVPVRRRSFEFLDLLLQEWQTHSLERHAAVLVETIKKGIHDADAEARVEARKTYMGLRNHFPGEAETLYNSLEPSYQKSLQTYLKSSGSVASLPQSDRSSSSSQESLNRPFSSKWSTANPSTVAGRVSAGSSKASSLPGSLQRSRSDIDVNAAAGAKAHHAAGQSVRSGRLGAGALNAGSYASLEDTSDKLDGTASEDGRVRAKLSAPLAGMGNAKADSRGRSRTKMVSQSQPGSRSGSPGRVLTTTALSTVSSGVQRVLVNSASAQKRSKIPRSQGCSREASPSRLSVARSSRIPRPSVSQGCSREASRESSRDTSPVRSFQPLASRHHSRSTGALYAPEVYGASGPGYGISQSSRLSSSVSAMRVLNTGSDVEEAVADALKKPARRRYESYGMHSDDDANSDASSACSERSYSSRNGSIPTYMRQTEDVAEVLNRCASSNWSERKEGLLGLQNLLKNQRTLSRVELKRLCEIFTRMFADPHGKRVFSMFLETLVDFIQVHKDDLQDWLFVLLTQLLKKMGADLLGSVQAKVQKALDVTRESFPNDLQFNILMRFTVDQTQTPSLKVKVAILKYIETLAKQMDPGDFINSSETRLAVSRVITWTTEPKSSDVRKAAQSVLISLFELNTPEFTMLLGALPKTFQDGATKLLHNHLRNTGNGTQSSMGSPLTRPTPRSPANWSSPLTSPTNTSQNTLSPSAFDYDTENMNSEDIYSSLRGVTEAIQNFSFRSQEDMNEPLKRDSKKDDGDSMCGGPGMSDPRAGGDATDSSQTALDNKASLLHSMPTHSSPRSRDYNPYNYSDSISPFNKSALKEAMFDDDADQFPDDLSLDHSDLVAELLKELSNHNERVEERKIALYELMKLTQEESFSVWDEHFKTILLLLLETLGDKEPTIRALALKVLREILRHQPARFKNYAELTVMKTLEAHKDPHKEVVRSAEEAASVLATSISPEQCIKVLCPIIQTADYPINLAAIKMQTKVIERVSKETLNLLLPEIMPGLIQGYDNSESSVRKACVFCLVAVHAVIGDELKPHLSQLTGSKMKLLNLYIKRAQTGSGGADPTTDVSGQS
# Sequence of UniProt P41208 (P41208 whole entry, looked up): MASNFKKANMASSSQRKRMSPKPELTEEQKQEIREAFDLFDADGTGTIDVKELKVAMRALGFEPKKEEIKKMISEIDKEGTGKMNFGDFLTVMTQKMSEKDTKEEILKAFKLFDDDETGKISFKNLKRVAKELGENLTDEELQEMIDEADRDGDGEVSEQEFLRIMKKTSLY
# Sequence of UniProt Q96KA5 (Q96KA5 whole entry, looked up): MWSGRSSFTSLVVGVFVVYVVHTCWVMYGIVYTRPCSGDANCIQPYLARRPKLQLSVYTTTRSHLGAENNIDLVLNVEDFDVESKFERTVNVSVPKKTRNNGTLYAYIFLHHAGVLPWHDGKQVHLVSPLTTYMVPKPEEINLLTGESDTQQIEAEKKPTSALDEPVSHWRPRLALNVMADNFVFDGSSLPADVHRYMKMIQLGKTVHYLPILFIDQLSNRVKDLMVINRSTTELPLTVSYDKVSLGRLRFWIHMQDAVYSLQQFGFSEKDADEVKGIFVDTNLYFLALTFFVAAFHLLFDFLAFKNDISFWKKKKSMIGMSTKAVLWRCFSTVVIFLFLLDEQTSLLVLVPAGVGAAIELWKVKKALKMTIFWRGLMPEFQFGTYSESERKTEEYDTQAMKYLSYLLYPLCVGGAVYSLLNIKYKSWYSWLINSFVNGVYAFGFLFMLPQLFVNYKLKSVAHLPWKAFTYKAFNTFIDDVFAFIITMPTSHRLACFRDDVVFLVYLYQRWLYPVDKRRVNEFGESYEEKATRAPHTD
# Sequence of UniProt A6NHX0 (A6NHX0 whole entry, looked up): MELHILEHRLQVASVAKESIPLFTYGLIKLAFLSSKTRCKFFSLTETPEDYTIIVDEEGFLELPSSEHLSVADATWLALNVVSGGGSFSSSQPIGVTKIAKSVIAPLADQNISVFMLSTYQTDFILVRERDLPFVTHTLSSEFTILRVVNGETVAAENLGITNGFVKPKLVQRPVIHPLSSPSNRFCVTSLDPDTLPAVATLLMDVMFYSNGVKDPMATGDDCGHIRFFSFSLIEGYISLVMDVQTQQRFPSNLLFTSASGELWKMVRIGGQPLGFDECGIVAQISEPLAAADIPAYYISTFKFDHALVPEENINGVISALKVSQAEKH
# Sequence of UniProt P42574 (P42574 whole entry, looked up): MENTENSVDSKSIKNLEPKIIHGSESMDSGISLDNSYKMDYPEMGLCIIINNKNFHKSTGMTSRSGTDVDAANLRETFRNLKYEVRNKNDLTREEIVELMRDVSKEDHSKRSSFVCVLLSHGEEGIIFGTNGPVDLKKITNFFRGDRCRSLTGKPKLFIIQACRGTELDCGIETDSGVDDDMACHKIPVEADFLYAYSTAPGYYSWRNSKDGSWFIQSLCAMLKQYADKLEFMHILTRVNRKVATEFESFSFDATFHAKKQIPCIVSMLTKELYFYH
# Sequence of UniProt P10606 (P10606 whole entry, looked up): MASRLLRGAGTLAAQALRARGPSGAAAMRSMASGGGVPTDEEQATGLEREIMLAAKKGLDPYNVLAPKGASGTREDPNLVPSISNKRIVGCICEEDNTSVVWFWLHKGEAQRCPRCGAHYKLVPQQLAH
# Sequence of UniProt Q99807 (Q99807 whole entry, looked up): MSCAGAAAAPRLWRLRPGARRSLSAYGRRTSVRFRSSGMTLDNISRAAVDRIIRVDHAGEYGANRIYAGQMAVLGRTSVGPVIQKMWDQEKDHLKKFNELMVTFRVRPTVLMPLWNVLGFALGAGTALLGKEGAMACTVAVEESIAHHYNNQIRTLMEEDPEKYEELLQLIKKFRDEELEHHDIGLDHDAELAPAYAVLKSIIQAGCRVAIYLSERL
# Sequence of UniProt Q9Y6H1 (Q9Y6H1 whole entry, looked up): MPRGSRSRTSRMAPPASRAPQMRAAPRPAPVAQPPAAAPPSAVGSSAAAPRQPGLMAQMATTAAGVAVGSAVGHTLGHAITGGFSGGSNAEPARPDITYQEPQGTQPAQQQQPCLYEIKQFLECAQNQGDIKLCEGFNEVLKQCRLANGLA
Target,log2 fold change [1],log2 fold change [2],log2 fold change [3],log2 fold change [4],log2 fold change [5],log2 fold change [6],log2 fold change [7],log2 fold change [8],log2 fold change [9],log2 fold change [10]
CLN5 (UniProt O75503),0.021,-0.385,0.075,0.049,0.265,-0.65,-0.341,0.27,-0.028,–
CBX1 (UniProt P83916),0.41 (active),-0.016,0.008,0.038,-0.059,-0.086,0.021,0.003,0.037,-0.046
CASTOR2 (UniProt A6NHX0),0.04,-0.042,-0.038,0.027,-0.08,0.194,-0.053,0.063,-0.108,-0.042
"CLUH, A0A494C0R8",0.131,0.168,-0.065,0.027,0.007,-0.024,0.078,-0.227,-0.011,–
C9orf72 (UniProt Q96LT7),-0.06,-0.054,-0.115,-0.026,0.062,-0.013,-0.034,-0.062,0.062,-0.015
CERT isoform 3 (UniProt Q9Y5P4),-0.025,0.001,0.2,-0.145,-0.064,-0.201,0.157,-0.004,0.247,0.186
CDK4 (UniProt P11802),-0.111,0.09,-0.071,0.061,0.062,-0.049,0.017,-0.057,-0.031,–
CNTN4 (UniProt Q8IWV2),0.1,0,0.017,-0.148,-0.399,0.341,-0.039,-0.169,-0.047,0.222
CLSPN (UniProt Q9HAW4),-0.076,0.053,-0.034,0.107,0.004,-0.111,-0.019,-0.018,0.053,–
CDKN2AIP (UniProt Q9NXV6),0.059,0.024,-0.029,-0.033,-0.091,-0.007,0.038,0.054,0.042,-0.025
CLTB (UniProt P09497),0.263 (active),-0.053,-0.006,-0.02,-0.106,0,0.017,0.028,-0.014,–
CETN2 (UniProt P41208),-0.114,0.225,-0.067,0.042,-0.112,0.141,0.019,0.028,-0.207,0.028
CLCN7 (UniProt P51798),0.112,-0.294 (active),0.008,-0.006,-0.084,-0.077,-0.144,0.023,-0.011,–
CLASP2 isoform 3 (UniProt O75122),0.021,0.068,0.033,-0.024,-0.021,0.055,-0.002,0.003,-0.009,–
CNOT7 (UniProt Q9UIV1),-0.032,0.012,0.018,-0.008,-0.011,0.233,0.134,-0.067,-0.036,0.001
COMT (UniProt P21964),-0.097,-0.054,0.034,-0.093,0.009,0.15,0.043,0.004,-0.042,0.136

Target,log2 fold change [1],log2 fold change [2],log2 fold change [3],log2 fold change [4],log2 fold change [5],log2 fold change [6],log2 fold change [7],log2 fold change [8],log2 fold change [9],log2 fold change [10]
CLPTM1L (UniProt Q96KA5),-0.053,-0.114,-0.095,-0.141,-0.032,-0.08,-0.007,0.065,-0.02,–
CLCN3 (UniProt P51790),-0.158,-0.12,-0.099,-0.095,-0.016,0.031,0.045,0.058,-0.06,–
CHCHD2 (UniProt Q9Y6H1),0.101,0.026,-0.024,-0.457 (active),0.053,-0.002,-0.028,-0.155,-0.024,0.031
COQ7 (UniProt Q99807),0.001,-0.098,-0.081,0.026,0.115,0.011,0.055,0.031,0.042,0.074
COX5B (UniProt P10606),0.012,0.212,0.094,0.019,-0.103,0.004,0.011,0.015,-0.038,-0.04
CLUH (UniProt O75153),-0.026,0.07,0.028,-0.074,-0.072,-0.022,-0.001,-0.152,0.006,–
CAMK2G isoform 6 (UniProt Q13555),-0.018,0.269,0.039,-0.101,-0.173,-0.032,-0.006,-0.204,0.12,0.141
CHD4 isoform 2 (UniProt Q14839),0.04,0.079,0.019,0.045,0,-0.099,0.055,-0.097,0.013,-0.028
CLPP (UniProt Q16740),-0.03,-0.017,0,-0.038,-0.091,0.011,0.01,0.021,-0.034,–
C16orf58 (UniProt Q96GQ5),-0.059,-0.148,-0.043,-0.053,-0.009,-0.009,0.044,0.037,0.004,0.015
CLCN3 isoform 2 (UniProt P51790),0.057,-0.151,-0.031,-0.008,0.03,-0.064,-0.015,0.04,0.008,–
CDK16 isoform 2 (UniProt Q00536),0.029,0.021,-0.028,-0.036,0.02,0.252,-0.086,0.037,0.002,–
CLPX (UniProt O76031),0.077,-0.07,-0.052,-0.007,-0.026,-0.017,0.019,0.021,0.014,–
CLINT1 isoform 3 (UniProt Q14677),-0.159,0.155,-0.031,0,-0.105,0.074,0.148,-0.041,0.014,–
CASP3 (UniProt P42574),0.004,-0.002,0.029,0.072,-0.103,0.025,0.002,-0.018,0.017,0.006
